Where a name gives a salt, the structure may show the parent alone.
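Also: High-content confocal imaging of branched-DNA amplified FISH in 384-well plates, Hoechst-defined nuclei, score is well value minus plate DMSO median over DMSO robust SD, four wells per compound.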

In this assay the test system is HeLa. As to the kind of experiment: MALAT1 nuclear FISH intensity, robust Z-score vs DMSO; higher = more nuclear MALAT1 lncRNA, active = -3 or less. As to conditions: 10 µM; 6 h.
With `CC(C)Nc1cccnc1N1CCN(C(=O)c2cc3cc(NS(C)(=O)=O)ccc3[nH]2)CC1` [Delavirdine Mesylate], the “MALAT1 nuclear FISH intensity” value was 1.25 (inactive).
With `CCCCC[C@H](O)/C=C/[C@H]1[C@H](O)CC(=O)[C@@H]1C/C=C\CCCC(=O)O` [Prostaglandin  E2], the “MALAT1 nuclear FISH intensity” value is -0.672 (inactive).
For the molecule `CC(C)(C)c1cc(O)c(C(C)(C)C)cc1O` [2,5-Ditertbutylhydroquinone], the “MALAT1 nuclear FISH intensity” value is -0.705 (inactive).
The same measure for `CC/C=C\C/C=C\C/C=C\C/C=C\C/C=C\CCCC(=O)O` [Eicosapentaenoic acid (20:5 n-3)]: 1.38 (inactive).
The same measure for `NS(=O)(=O)c1cc(C2(O)NC(=O)c3ccccc32)ccc1Cl` (stereo unspecified) [Chlorthalidone]: -0.245 (inactive).
The same measure for `NNc1nncc2ccccc12`: -0.795 (inactive); for `COc1ccc(CC2c3cc(OC)c(OC)cc3CC[N+]2(C)CCC(=O)OCCCCCOC(=O)CC[N+]2(C)CCc3cc(OC)c(OC)cc3C2Cc2ccc(OC)c(OC)c2)cc1OC` (stereo unspecified) [Atracurium Besylate]: -0.402 (inactive).
As for `CCCOc1ccccc1-c1nc2[nH]nnc2c(=O)[nH]1` [Zaprinast], the “MALAT1 nuclear FISH intensity” value is 0.586 (inactive).
For `C[C@H]1c2cccc(O)c2C(=O)C2=C(O)[C@]3(O)C(=O)C(C(N)=O)=C(O)[C@@H](N(C)C)[C@@H]3[C@@H](O)[C@@H]21`, the “MALAT1 nuclear FISH intensity” value is 1.19 (inactive).
The same measure for `C[C@@H](NCCCc1cccc(C(F)(F)F)c1)c1cccc2ccccc12`: -0.761 (inactive); for `O=C[C@@H]1CCCN1C(=O)[C@@H]1CCCN1C(=O)OCc1ccccc1` [Z-prolyl-prolinal]: -0.5 (inactive).
The same measure for `Oc1cc2c(cc1O)CN(C(=S)NCCc1ccc(Cl)cc1)CCC2` [Capsazepine]: 0.801 (inactive); for `COc1ccc2cc(CCC(C)=O)ccc2c1` [Nabumetone]: 1.23 (inactive).
The same measure for `CN[C@H]1CC[C@@H](c2ccc(Cl)c(Cl)c2)c2ccccc21` [Sertraline hydrochloride]: -1.48 (inactive); for `CCCCNC(=O)NS(=O)(=O)c1ccc(C)cc1` [Tolbutamide]: -0.395 (inactive).
For the molecule `Cc1ccc2c(c1)C(=O)C1(O)CCN(c3ccccc3)C1=N2` (stereo unspecified) [Blebbistatin], the “MALAT1 nuclear FISH intensity” value is -1.33 (inactive).
The same measure for `CCCNCC(O)COc1ccccc1C(=O)CCc1ccccc1` (stereo unspecified) [Propafenone]: 0.478 (inactive).
With `Cn1cc(-c2ccc3c(c2)CCN3C(=O)Cc2cccc(C(F)(F)F)c2)c2c(N)ncnc21`, the “MALAT1 nuclear FISH intensity” value is -0.916 (inactive).
The same measure for `CO/N=C(\C(=O)N[C@@H]1C(=O)N2C(C(=O)O)=C(COC(C)=O)CS[C@H]12)c1csc(N)n1` [Cefotaxime Acid]: 0.476 (inactive); for `CC(C)C[C@@H](/C=C/S(C)(=O)=O)NC(=O)[C@H](CC(C)C)NC(=O)[C@H](CC(C)C)NC(=O)OCc1ccccc1`: -0.805 (inactive); for `CCCCC/C=C\C/C=C\CC1OC1C/C=C\CCCC(=O)O` (stereo unspecified) [8,9-Epoxyeicosatrienoic acid]: 0.155 (inactive).
The same measure for `CC(N)C12CC3CC(CC(C3)C1)C2` (stereo unspecified): -1.27 (inactive); for `CCc1nn(CCCN2CCN(c3cccc(Cl)c3)CC2)c(=O)n1CCOc1ccccc1`: -0.0539 (inactive).
For `O=C(O)CCCC=CCC1C2CCC(O2)C1CNNC(=O)Nc1ccccc1` (stereo unspecified), the “MALAT1 nuclear FISH intensity” value was 0.246 (inactive).
The same measure for `O=C(NCc1ccncc1)C12CC3CC(C1)CC(c1ccc(Cl)cc1)(C3)C2`: -0.397 (inactive).
The same measure for `CN(C)CCOC(c1ccccc1)c1ccccc1`: -0.464 (inactive); for `CC(C)C(=O)OCC(=O)[C@@]12O[C@H](C3CCCCC3)O[C@@H]1C[C@H]1[C@@H]3CCC4=CC(=O)C=C[C@]4(C)[C@H]3[C@@H](O)C[C@@]12C` [Ciclesonide]: 0.494 (inactive); for `CCCCC/C=C\C[C@@H](O)/C=C/C=C/C=C\[C@@H](O)CCCC(=O)O` [Leukotriene B4]: 0.936 (inactive).
Turning to `CN(N=O)C(=O)N[C@@H](C=O)[C@@H](O)[C@H](O)[C@H](O)CO` [Streptozocin], the “MALAT1 nuclear FISH intensity” value was -0.691 (inactive).
Consider `CCCCCCCCCCCCC/C=C/[C@@H](O)[C@H](CO)NC(=O)CCCCCCCCCCCCCCC` [C16 Ceramide], for which the “MALAT1 nuclear FISH intensity” value was 0.493 (inactive).
For the molecule `CC1(C)O[C@@H]2C[C@H]3[C@@H]4C[C@H](F)C5=CC(=O)CC[C@]5(C)[C@H]4[C@@H](O)C[C@]3(C)[C@]2(C(=O)CO)O1` [Flurandrenolide], the “MALAT1 nuclear FISH intensity” value is 0.893 (inactive).

The record behind these values is the supplement of paper PMC9844399.
